From PubChem BioAssay (NCI)
Compounds without any hit were thinned out: in the full panel of roughly 79,000, 15% have a hit. The source made the active and inactive calls. Cut-off read from the data, not from the text of the source: active = growth inhibition above about 70%; inactive = the rest.

What was measured:
[1] = NCI Yeast Anticancer Drug Screen. Data for the rad50 strain (AID 155);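 note: 0% = growth of vehicle-only cultures of the same strain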; conditions: S. cerevisiae rad50 strain growth inhibition, hits give high values
How it was run: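 Readout: growth inhibition relative to vehicle-treated cultures. Compound exposure was carried out in a genetically defined yeast strain deficient in DNA damage repair.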

[2] = NCI Yeast Anticancer Drug Screen. Data for the mec2-1 strain (AID 157); conditions: S. cerevisiae mec2-1 strain, hits give high values
How it was run: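 Test agents were screened against the mec2-1 yeast strain, with defined DNA repair or cell cycle alteration. Growth was scored as inhibition against vehicle-only controls.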

[3] = NCI Yeast Anticancer Drug Screen. Data for the sgs1 mgt1 strain (AID 161);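 note: 0% = growth of cultures given vehicle only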; conditions: S. cerevisiae sgs1 mgt1 strain, hits give high values
How it was run: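 Inhibition of yeast growth, normalised to vehicle-treated controls, is reported for a strain bearing genetic alterations in DNA damage repair.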

[4] = NCI Yeast Anticancer Drug Screen. Data for the cln2 rad14 strain (AID 165);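 note: 0% = growth equal to vehicle treated cultures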; conditions: S. cerevisiae cln2 rad14 strain, hits give high values
How it was run: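 Growth of compound-exposed yeast (cln2 rad14 genotype) measured and expressed as inhibition relative to vehicle.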

[5] = NCI Yeast Anticancer Drug Screen. Data for the bub3 strain (AID 167); conditions: S. cerevisiae bub3 mutant strain, hits give high values
How it was run: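 Readout: yeast growth inhibition, expressed relative to vehicle-only wells. The test organism is a mutant strain from a panel with lesions in DNA repair or checkpoint genes.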

[6] = NCI Yeast Anticancer Drug Screen. Data for the mlh1 rad18 strain (AID 175); conditions: S. cerevisiae mlh1 rad18 strain growth inhibition, hits give high values
How it was run: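 In this whole-cell yeast screen, a strain with altered DNA damage repair is challenged with compound, and its growth is measured against matched vehicle-treated controls.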

[7] = at 5.0 µM (retest, dose inferred, filed as 0.5)
[8] = at 50.0 µM (retest, dose inferred, filed as 5.0)

Measured: growth inhibition

CN(CCC(=O)/C(=C\c1ccc(Cl)cc1)c1ccccc1)Cc1ccccc1
inactive: [1]; at 50.0 µM 62.9%
active: [1]; [7] 98% | [1]; [8] 98% | [2]; [7] 100% | [2]; [8] 99% | [2]; at 50.0 µM 99% | [3]; [7] 99% | [3]; [8] 99% | [3]; at 50.0 µM 98.2% | [4]; [7] 98% | [4]; [8] 98% | [4]; at 50.0 µM 98.5% | [5]; [7] 97% | [5]; [8] 99% | [5]; at 50.0 µM 97.6% | [6]; [7] 99% | [6]; [8] 99% | [6]; at 50.0 µM 98.5%

N#CSc1ccc(O)c2ccccc12
inactive: [2]; [7] 64% | [3]; [7] 19% | [4]; [7] 45% | [5]; [7] 42% | [6]; [7] 29%
active: [1]; [7] 75% | [1]; [8] 79% | [1]; at 50.0 µM 90.2% | [2]; [8] 87% | [2]; at 50.0 µM 91% | [3]; [8] 98% | [3]; at 50.0 µM 91.7% | [4]; [8] 98% | [4]; at 50.0 µM 91% | [5]; [8] 96% | [5]; at 50.0 µM 90.3% | [6]; [8] 74% | [6]; at 50.0 µM 89.5%

Clc1ccccc1N1CCN(c2c3c(nc4ccccc24)CCCCC3)CC1
inactive: [1]; [7] -4% | [2]; [7] 11% | [3]; [7] 38% | [4]; [7] -13% | [5]; [7] -10% | [6]; [7] 42%
active: [1]; [8] 89% | [1]; at 50.0 µM 93.3% | [2]; [8] 96% | [2]; at 50.0 µM 95.8% | [3]; [8] 96% | [3]; at 50.0 µM 94% | [4]; [8] 91% | [4]; at 50.0 µM 94.2% | [5]; [8] 92% | [5]; at 50.0 µM 93.2% | [6]; [8] 94% | [6]; at 50.0 µM 95.6%

C\C=C/C=C/C=C/C(=O)O
inactive: [1]; [7] 5% | [1]; [8] 13% | [1]; at 50.0 µM 66.5% | [2]; [7] 2% | [2]; [8] -4% | [2]; at 50.0 µM 60.1% | [3]; [7] 2% | [3]; [8] 7% | [3]; at 50.0 µM 42.3% | [4]; [7] -2% | [4]; [8] 3% | [4]; at 50.0 µM 40.6% | [5]; [7] 4% | [5]; [8] 0% | [6]; [7] 1% | [6]; [8] 8% | [6]; at 50.0 µM 45%
active: [5]; at 50.0 µM 95%

Cc1c(-c2ccccc2)sc(/N=C/c2cc(Br)cc(Br)c2O)c1C#N
inactive: [1]; [7] -17% | [1]; [8] 63% | [1]; at 50.0 µM 5.9% | [2]; [7] 10% | [2]; [8] 34% | [2]; at 50.0 µM 25.3% | [3]; [7] 15% | [3]; at 50.0 µM 29% | [4]; [7] 11% | [4]; [8] 12% | [4]; at 50.0 µM 10.8% | [5]; [7] 5% | [5]; at 50.0 µM 19.2% | [6]; [7] 10% | [6]; [8] 60% | [6]; at 50.0 µM 62.9%
active: [3]; [8] 84% | [5]; [8] 75%

Cc1nc2ccc(NCCN(C)C)c3c(=O)c4cc(O)ccc4n1c23
inactive: [1]; [7] 25% | [1]; [8] 63% | [1]; at 50.0 µM -20.4% | [2]; [7] -3% | [2]; [8] 12% | [2]; at 50.0 µM 20.4% | [3]; [7] -4% | [3]; [8] 16% | [3]; at 50.0 µM -4.45% | [4]; [7] 3% | [4]; [8] 16% | [4]; at 50.0 µM 11.2% | [5]; [7] 13% | [5]; [8] 13% | [5]; at 50.0 µM 1.4% | [6]; [7] -3% | [6]; [8] 20% | [6]; at 50.0 µM 61.4%

CC(C)N=C(NC(C)C)SCCCCCCSC(=NC(C)C)NC(C)C
inactive: [1]; [7] 2% | [1]; [8] -2% | [1]; at 50.0 µM 12.3% | [2]; [7] -1% | [2]; [8] 1% | [2]; at 50.0 µM -17.2% | [3]; [7] -7% | [3]; [8] 1% | [3]; at 50.0 µM 2.4% | [4]; [7] -6% | [4]; [8] -1% | [5]; [7] 3% | [5]; [8] -2% | [5]; at 50.0 µM -16.2% | [6]; [7] -1% | [6]; [8] -5% | [6]; at 50.0 µM 6.9%
active: [4]; at 50.0 µM 76.2%

O=C1c2scc(-c3ccccc3)c2-n2cccc21
active: [1]; [8] 96% | [1]; at 50.0 µM 78.5% | [2]; [8] 95% | [2]; at 50.0 µM 90.1% | [3]; [8] 87% | [3]; at 50.0 µM 82.5% | [4]; [8] 81% | [4]; at 50.0 µM 80.8% | [5]; [8] 94% | [5]; at 50.0 µM 79% | [6]; [8] 94% | [6]; at 50.0 µM 88.2%
inactive: [1]; [7] -6% | [2]; [7] -10% | [3]; [7] 2% | [4]; [7] 10% | [5]; [7] -16% | [6]; [7] -16%

CC(=O)OC(c1ccc(Cl)cc1)c1ccc(Cl)cc1
inactive: [1]; [7] -43% | [1]; [8] 1% | [1]; at 50.0 µM 16.5% | [2]; [7] -11% | [2]; [8] -8% | [2]; at 50.0 µM -2% | [3]; [7] -7% | [3]; [8] 20% | [3]; at 50.0 µM 18.8% | [4]; [7] -17% | [4]; [8] 4% | [4]; at 50.0 µM 8.85% | [5]; [7] 2% | [5]; [8] 0% | [5]; at 50.0 µM 0.2% | [6]; [7] -22% | [6]; [8] 16% | [6]; at 50.0 µM 18.9%

COc1ccccc1NC(=O)C1=C(C)NC(C)=C(C(=O)Nc2ccccc2OC)C1c1ccc(OC)c(OC)c1
inactive: [1]; [7] 9% | [1]; [8] 50% | [1]; at 50.0 µM 55.9% | [2]; [7] -3% | [2]; [8] 43% | [2]; at 50.0 µM 26.6% | [3]; [7] 9% | [3]; [8] 48% | [3]; at 50.0 µM 49.9% | [4]; [7] -4% | [4]; [8] 31% | [4]; at 50.0 µM -38.9% | [5]; [7] -1% | [5]; [8] 51% | [5]; at 50.0 µM -3.55% | [6]; [7] 2% | [6]; [8] 38% | [6]; at 50.0 µM 23.9%
